Screening data as filed in PubChem.
The list is not random: actives were taken first. Their share in the collection is about 18%.
TDP1 cell noCPT = qHTS for Inhibitors of human tyrosyl-DNA phosphodiesterase 1 (TDP1): qHTS in cells in absence of CPT; AID 686978, 2013; 15% of 420,000 active; DT40 Tdp1-/- hTDP1 cells, no CPT, ATP luminescence, 48 h; Potency, µM (doses to about 46.2 µM), hits mostly inhibitors; also: nearly all actives have a fitted effect of over 55% in size
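Readout: luminescence from CellTiter-Glo after 30 min in the dark at RT. Cells: DT40 Tdp1-/- with stable hTDP1, 400/well. Exposure: compounds alone, ≥48 hr, 37 °C.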
TDP1 cell CPT = growth inhibition of DT40 Tdp1-/-;hTDP1 cells with camptothecin (screen for TDP1 inhibitors). 12% of 420,000 active. chicken DT40 Tdp1-/-;hTDP1 cells + 20 nM CPT, ATP luminescence, 48 h. Potency, µM (highest dose often 46.2 µM), usual class: inhibitors; also: nearly all actives have a fitted effect of over 55% in size
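Chicken DT40 Tdp1-/- cells complemented with human TDP1, 400 cells/well, exposed to compounds plus 20 nM camptothecin for at least 48 h at 37 C; viability read as ATP content by CellTiter-Glo luminescence.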
TDP1 inh = inhibitors of human tyrosyl-DNA phosphodiesterase TDP1 | recombinant TDP1, AlphaScreen DNA substrate cleavage | Potency, µM (series often up to 130 µM), hits mostly inhibitors | AID 485290 | 0.28% of 350,000 active; also: nearly all actives have a fitted effect of over 40% in size
Target sequence (Q9NUW8 whole entry, looked up): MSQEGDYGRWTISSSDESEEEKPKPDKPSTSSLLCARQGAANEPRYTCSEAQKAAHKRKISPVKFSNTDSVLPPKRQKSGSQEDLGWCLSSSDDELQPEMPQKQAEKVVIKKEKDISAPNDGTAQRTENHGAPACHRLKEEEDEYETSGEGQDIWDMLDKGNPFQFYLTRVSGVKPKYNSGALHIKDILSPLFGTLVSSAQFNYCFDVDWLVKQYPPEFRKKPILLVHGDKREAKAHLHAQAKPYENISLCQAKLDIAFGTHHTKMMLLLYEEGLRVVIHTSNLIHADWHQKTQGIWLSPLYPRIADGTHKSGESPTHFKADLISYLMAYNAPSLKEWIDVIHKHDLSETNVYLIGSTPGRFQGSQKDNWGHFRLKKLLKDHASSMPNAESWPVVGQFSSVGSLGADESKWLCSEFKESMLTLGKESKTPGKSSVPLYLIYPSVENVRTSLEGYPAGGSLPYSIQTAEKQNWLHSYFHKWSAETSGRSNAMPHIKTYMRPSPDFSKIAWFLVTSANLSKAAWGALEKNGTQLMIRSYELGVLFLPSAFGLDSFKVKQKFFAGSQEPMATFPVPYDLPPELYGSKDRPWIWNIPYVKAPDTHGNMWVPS
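Compounds were preincubated with Tdp1 (1 nM final) for 15 min at room temperature before substrate (15 nM final) started a 5 min reaction; beads (10 ug/ml final) were then added for 10 min before AlphaScreen detection.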
CtBP-E1A inh = inhibitors of CtBP/E1A interaction; AlphaScreen GST-E1A/His-CtBP binding, 1536-well; hits give low values; activity change, % (test concentration not listed); 0.49% of 340,000 active; in the data active = activity change below about -65%; inconclusive = mostly about -30% to -63%
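Steps: dispense buffer (Tris pH 8.0, NaCl 300 mM, TCEP 1 mM, BSA, Tween 20); add 5X protein mix (GST-E1A, His-CtBP, 125 nM each); pin 23 nL compound; 2 h at 37 °C, dark; add 5X beads (50 ug/mL); 1 h; read.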
Six1-Eya2 blk = blocks human Six1 binding to Eya2. Q15475+O00167. AlphaScreen GST-Six1/His-Eya2 binding, biochemical; hits give low values. activity change, % (test concentration not listed). 0.56% of 360,000 active; in the data active = activity change below about -65%; inconclusive = mostly about -30% to -63%
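Compounds are tested against tagged Six1 and Eya2 proteins bridged by glutathione donor and nickel acceptor beads; after a one-hour incubation at 37 °C without light, AlphaScreen emission is recorded.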
IL-1B inflam inh = blocks inflammasome-driven IL-1 beta release. THP-1 LPS/ATP IL-1B secretion, AlphaLISA, 16 h; hits give low values. activity change, % at 57.5 µM. 4.7% of 360,000 active; in the data active = activity change below about -50%; inconclusive = mostly about -30% to -49%
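Secreted IL-1B measured by AlphaLISA bead assay after 16 h compound exposure of THP-1 cells; compounds (final up to 57.5 uM) added 1 h before LPS (250 ng/mL) and ATP (1.25 mM) stimulation; lower signal means less secretion.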
Numbers stand for hits; - = inactive; ? = inconclusive; . = not tested or not shown; ! = not confirmed by another sample; [ ] = dose if it differs, or a comment. Unless noted, calls follow the shape of the dose curve; as a rule, active = well fitted curve in the direction sought with a large enough effect; inconclusive = small, poorly fitted or top-dose-only effect, or another doubt; inactive = no such curve, though single readings can be large; an effect the other way counts as inactive or inconclusive.

SMILES	TDP1 cell noCPT	TDP1 cell CPT	TDP1 inh	CtBP-E1A inh	Six1-Eya2 blk	IL-1B inflam inh
COc1ccc(-c2c(C#Cc3ccsc3)c3cc(-c4ccc5cc[nH]c5c4)ccc3n2C)cc1	21µM	?	-	-	-	-
Cc1ccc2nc(Cl)c3cc(C(=O)NCCCN4CCCC4)sc3c2c1	5.8µM	5.8µM	-	-	-	-
COc1ccc(N2CCN(C(=O)c3cc4ccc5cccnc5c4[nH]3)CC2)cc1	?	?	-	.	.	.
CCCCOc1cccc(NC(=O)c2cccc(C(=O)Nc3cccc(OCCCC)c3)c2)c1	7.31µM	18.4µM	-[12.3 µM]	.	.	.
CC1(NC(=O)CCc2ccccc2)CCN(CCCc2ccccc2)C1=O (stereo not drawn)	?	15µM	-	-	-	-
COc1ccc(-c2oc3c(c2C#CCCCCO)C(OCCO)CC3)cc1 (stereo not drawn)	?	?	.	-	-	-
COc1ccc(NS(=O)(=O)c2ccc3oc(Nc4ccc5c(c4)OCCO5)nc3c2)cc1	15µM	?	-	-	-	-
CCc1ccc(C(=O)c2cn(CC(=O)Nc3cc(OC)cc(OC)c3)c3ccc(CC)cc3c2=O)cc1	?	-	-	.	.	.
CCCCOc1cccc(C(=O)Nc2ccc(NC(=O)c3ccco3)cc2)c1	-	-	-	-	-	-
COc1ccccc1CNc1nc(Oc2cccc(F)c2)c2sccc2n1	?	?	.	-	-	-
CCOC(=O)[C@]12CCC=C1N(Cc1cccc3ccccc13)C(=O)[C@H](CC(=O)NCc1ccc(C)o1)C2	23µM	16µM	.	-	-	-
COc1cccc(O)c1O	4.6µM	3.7µM	-	.	.	.
O=C(CC1OCC2CCCN2C1=O)Nc1ccc([N+](=O)[O-])cc1 (stereo not drawn)	?	16µM	-	-	-	?
CCCN1C2CCCC1CC(NC(=O)c1ccc(C(C)(C)C)cc1)C2 (stereo not drawn)	-	-	.	.	-	-
CCSc1ncc(Cl)c(C(=O)Nc2ccc(S(N)(=O)=O)cc2)n1	?	-	.	-	-	-59.4
CCc1nnc(SCC(=O)Nc2ccc(OC)c(OC)c2)c2cc3occc3n12	-	-	-	.	.	.
Cc1c[n+](C)ccc1CC1C([N+](=O)[O-])=C[N-]c2ncnn21 (stereo not drawn)	-	-	-	.	-	-
Cc1ccc(OCC(=O)NNC(=S)NC(=O)c2cccs2)c(C)c1	16.4µM	16.4µM	-	-	-	-
Cn1c(CN2CCCC2)nc2cc(NS(=O)(=O)c3ccc(Cl)cc3)ccc21	-	-	-	-	-	-
CC(C)CC(NC(=O)C1CCC(C)CC1)C(=O)NCc1cccnc1 (stereo not drawn)	-	-	-	-	-	-
Cc1ccc(C(=O)OCc2cn(-c3ccccc3)nn2)cc1	-	-	-	-	-	-
CCCN(Cc1cc2cc(C)ccc2[nH]c1=O)C(=O)c1ccccn1	?	?	-	-	-	-
C=CCN(CC=C)C(=O)Nc1cc(Cl)ccc1OC	-	-	-	-	-	-
CC(=O)Nc1nnc([N+](=O)[O-])s1	18µM	18µM	.	-	-	-
CCN(CC)c1ccc(C(=O)NCc2ccc3c(c2)CCN3C(=O)c2ccccc2)cc1	23.1µM	20.6µM	-	.	.	.
SMILES	TDP1 cell noCPT	TDP1 cell CPT	TDP1 inh	CtBP-E1A inh	Six1-Eya2 blk	IL-1B inflam inh
c1ccc(-c2cc(NCCN3CCCCC3)c3ccccc3n2)cc1	16µM	23µM	.	-	-	-99
CC(C)CN(C(=O)COC(=O)c1ccc(Cl)nc1)c1c(N)n(Cc2ccccc2)c(=O)[nH]c1=O	-	-	-	-	-	-
Cn1c(=O)n(Cc2ccc(F)cc2)c(=O)c2c1nc1n2CCCN1C1CCCCC1	21µM	23µM	-	-	-	-
COc1ccc(C(=O)CCc2ccccc2)cc1	-	-	.	-	-	-52.4
O=[N+]([O-])c1ccc(CCNc2cccc3ccccc23)c([N+](=O)[O-])c1	-	?	-	-	-	-
O=S(=O)(c1ccc(C2CCCCC2)cc1)N1CCN(c2ncccn2)CC1	?	?	-	-	-	-
COc1cccc(CN2CCN(c3ncccn3)CC2)c1	-	-	-	-	-	-
FC(F)(F)c1ccccc1-c1nc(NC2CCNCC2)c2ccccc2n1	?	15µM	.	.	.	.
Cc1ccccc1-c1noc(CCC(=O)Nc2cccc(C)c2C)n1	16.4µM	-	-	.	.	.
NC(=O)C1CCN(C(=O)CCC(=O)c2cccs2)CC1	-	-	-	-	-	-
COc1ccc(-c2cc(=O)c3ccccc3o2)cc1	?	?	-	-	-	-
COc1cc2cc(CN(CCCO)S(=O)(=O)c3ccccc3Cl)c(=O)[nH]c2cc1OC	?	-	-	-	-	-
O=C(CC(Nc1ccccc1)C(=O)O)c1ccccc1 (stereo not drawn)	?	?	-	-	-	-
CCC(=O)Nc1cccc(-c2ccc(N3CCC(C)CC3)nn2)c1	23µM	?	-	.	-	?
NNc1ncnc2sc3c(c12)CCC3	18µM	8.2µM	-	-	?	-
Nc1nonc1C(=O)NCCNC(=O)c1cccs1	-	-	-	-	-	-
OCCNc1c2ccccc2nc2c(F)c(F)c(F)c(F)c12	2.31µM	2.06µM	-	-	-	-92.6
Cc1cccc(NC(=O)CCNC(=O)c2ccccc2)c1	-	-	.	-	-	-
CC(C(=O)c1ccccc1)[n+]1cccc(Br)c1 (stereo not drawn)	?	?	.	-	-	-
CCSc1ncc(Cl)c(C(=O)Nc2ccc(S(=O)(=O)Nc3ncccn3)cc2)n1	-	-	-	-	-	-
O=C(OC(C(=O)Nc1cc(Cl)cc(Cl)c1)c1ccccc1)C1=COCCO1 (stereo not drawn)	18µM	?	-	-	-	-51
CC(CNCCCn1ccc(NC(=O)OCc2ccccc2)nc1=O)c1ccccc1 (stereo not drawn)	?	23µM	.	-	-	?
COC(=O)c1cnn(-c2ccc(C(=O)Nc3ccc(C(C)=O)cc3)cc2)c1N	-	-	35µM	.	.	.
Cc1ccc(C(=O)Nn2cnnc2)cc1[N+](=O)[O-]	-	-	.	-	-	-
Cc1nn(-c2ccccc2)c2c1N(CC(=O)N1CCN(c3ccccc3F)CC1)C(=O)CS2	?	18µM	-	.	.	.
Cc1ccccc1OCC(O)Cn1c(=N)n(CCN2CCOCC2)c2ccccc21 (stereo not drawn)	?	?	-	-	-	-53.5!
CCOC(=O)C1=C(C)NC(C)=C(C(=O)OCC)C1C(=O)OCC(=O)NC(C)C	?	?	-	-	-	-
CCCCN1/C(=C/c2cccc[n+]2C)Sc2cc(NC(C)=O)ccc21	-	-	.	.	-	-
